Data taken from article PMC4336329 (PLoS ONE, 2015).
The whole screen tested about 310,000 compounds, of which about 2,200 (0.71%) showed an effect of 50% or more. The effect is printed as a negative number. For the sample, strong results were picked, then their nearest neighbours and some compounds at random.

Molecular target: human ether-à-go-go-related gene (hERG) potassium channel (human, UniProt Q12809)
Assay: primary screen, population patch clamp on CHO cells stably expressing hERG; higher = less effect of the substance
Experimental: Briefly, Chinese hamster ovary (CHO) cells stably expressing the hERG channel were dislodged from tissue culture flasks and dispensed into PPC plates. […] During the recording, background leak currents were estimated by a 100 ms step to -80 mV from an initial holding potential of -70 mV and subtracted from the subsequent current measurement. The campaign was conducted in two phases using slight differences in recording protocol. In the first phase, the initial voltage pulse used a 100 ms step to -30 mV from a holding potential of -70 mV, a 2 s conditioning step to +25 mV, and a 2 s test step to -30 mV. During the second phase of the screen, the potential during the conditioning step was raised to +45 mV. In both phases of the campaign, a secondary voltage pulse was applied using the same parameters as the second phase initial pulse. The initial and secondary pulses were applied in the absence of compound, and upon application of 1 μM and 10 μM test concentrations. Small molecule effects on hERG current density were quantified by […].

Sequence of human ether-à-go-go-related gene (hERG) potassium channel (Q12809 whole entry, looked up): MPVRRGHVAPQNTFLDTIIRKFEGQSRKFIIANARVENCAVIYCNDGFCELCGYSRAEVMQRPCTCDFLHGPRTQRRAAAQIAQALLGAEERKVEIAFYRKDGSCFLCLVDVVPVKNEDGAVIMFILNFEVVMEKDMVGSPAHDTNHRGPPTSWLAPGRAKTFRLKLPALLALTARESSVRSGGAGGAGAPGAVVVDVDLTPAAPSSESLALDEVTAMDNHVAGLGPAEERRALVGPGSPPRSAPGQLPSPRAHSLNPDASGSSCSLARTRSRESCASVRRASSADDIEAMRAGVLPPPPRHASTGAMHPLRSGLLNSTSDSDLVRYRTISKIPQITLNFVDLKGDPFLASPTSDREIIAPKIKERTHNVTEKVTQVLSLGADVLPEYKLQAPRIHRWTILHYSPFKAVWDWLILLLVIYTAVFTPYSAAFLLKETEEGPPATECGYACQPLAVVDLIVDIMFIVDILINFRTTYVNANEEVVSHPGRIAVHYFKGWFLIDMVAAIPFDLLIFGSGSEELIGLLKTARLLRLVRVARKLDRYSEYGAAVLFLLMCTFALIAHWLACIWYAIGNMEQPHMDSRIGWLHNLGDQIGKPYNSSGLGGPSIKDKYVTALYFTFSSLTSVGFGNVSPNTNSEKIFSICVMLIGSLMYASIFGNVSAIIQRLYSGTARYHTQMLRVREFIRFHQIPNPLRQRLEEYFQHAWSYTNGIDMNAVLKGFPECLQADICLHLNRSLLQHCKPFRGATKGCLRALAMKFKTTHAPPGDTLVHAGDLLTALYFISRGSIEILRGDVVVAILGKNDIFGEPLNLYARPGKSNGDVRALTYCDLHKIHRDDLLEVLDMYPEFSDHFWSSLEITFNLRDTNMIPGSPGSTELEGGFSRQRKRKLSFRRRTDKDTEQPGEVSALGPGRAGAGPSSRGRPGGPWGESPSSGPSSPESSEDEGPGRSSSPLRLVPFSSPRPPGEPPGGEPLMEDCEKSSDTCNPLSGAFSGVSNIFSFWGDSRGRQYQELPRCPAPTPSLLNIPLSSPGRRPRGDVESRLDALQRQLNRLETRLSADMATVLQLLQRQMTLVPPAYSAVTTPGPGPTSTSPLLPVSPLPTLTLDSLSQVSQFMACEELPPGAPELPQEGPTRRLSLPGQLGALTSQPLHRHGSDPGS

SMILES	hERG current change (%, negative = inhibition) at 1uM [%]
CCC1CCCN1Cn1cnc2c([nH]c3ccc(OC)cc32)c1=O (centres unmarked)	-35.8
N#CC1=C(N)Oc2nc[nH]c(=O)c2C1c1cccs1 (centres unmarked)	17.3
COc1ccc(CCN(C)C2CCCN(S(=O)(=O)N(C)C)C2)cc1OC (centres unmarked)	8.71
CCNC(=O)CN(C1CCCCC1)S(C)(=O)=O	1.29
O=C(c1ccc2c(c1)OCO2)C1CCCN(Cc2ccc(F)c(F)c2)C1 (centres unmarked)	5.03
COc1ccc(NC(=S)N2CCC(c3nc4ccc(Cl)cc4[nH]3)CC2)c(OC)c1	1.15
NC(=O)Cn1cnc2nc3n(c2c1=O)CCC3	-2.24
CC(Nc1nc(N2CCCC2)nc2ccccc12)c1ccccc1 (centres unmarked)	-84.6
CCc1nnc(NC(=O)C2CCC2)s1	3.46
COc1ccc(N2CCN(CCOc3ccc4c(C)cc(=O)oc4c3)CC2)cc1	-37.8
O=c1c2c3c(sc2n(CCN2CCCCC2)c(=O)n1Cc1ccco1)CCCCC3	3.26
C=CCN1N=C(c2ccc(Cl)s2)CSC1=O	22.3
COc1ccc(CN2CCC(Cc3ccccc3)CC2)cc1OC.O=C(O)C(=O)O	-32.9
CNC(=O)CSc1nc2cc(S(=O)(=O)Nc3ccccc3OC)ccc2o1	9.52
c1ccc(CN2C3=NCCN3c3ccccc32)cc1	2.38
CCN(CC)CCOC(=O)c1ccc(NC(=O)/C=C/c2cccs2)cc1.Cl	-53.5
O=C(C[n+]1cccc2ccccc21)c1ccc([N+](=O)[O-])cc1.[Br-]	-53.8
Nc1c(-c2ccccc2)nc(Cl)nc1-c1ccccc1	13.2
O=C(NCCCCC(NC(=O)c1ccc([N+](=O)[O-])cc1)C(=O)O)c1ccc([N+](=O)[O-])cc1 (centres unmarked)	-6.29
Cc1cc(C)c2cc(C#N)c(SCC(=O)NCC3CCCO3)nc2c1 (centres unmarked)	-2.04
O=C(OCC(=O)N1CCCCC1)c1cccc(NS(=O)(=O)c2ccccc2)c1	12.4
COc1ccc(-n2c(SCC(=O)NCC3CCCO3)nc3n[nH]c(C)c3c2=N)cc1 (centres unmarked)	7.29
CCOc1ccc(CN2CCN(Cc3ccc4cc(F)ccc4n3)CC2CCO)cc1 (centres unmarked)	-79.3
COc1ccc2occ(C(=O)c3coc4ccc(O)c(CN(C)C)c34)c2c1.Cl	-29.5
CC(C)OCCCNC(=O)c1c(N)n(CC2CCCO2)c2nc3ccccc3nc12 (centres unmarked)	6.34
CN1CCN(c2nc(Nc3ccc(O)cc3)nc3ccccc23)CC1.Cl	-1.34
CCC(C(=O)NN1C(=O)c2ccccc2C1=O)c1ccccc1 (centres unmarked)	13.8

SMILES	hERG current change (%, negative = inhibition) at 1uM [%]
O=C(O)C(O)C(O)C(=O)O.O=C(c1ccc(F)cc1)C1CCN(CCn2c(=O)[nH]c3ccccc3c2=O)CC1	-9.52
O=c1c2ccccc2cnn1Cc1nnc(-c2cccs2)o1	13.7
COc1ccccc1OCC(=O)N1CCC2(CC1)CC(=O)c1ccccc1O2	-4.96
O=C(CN1CCCCC1)NCC(=O)Nc1ccc(Br)cc1C(=O)c1ccccc1	-77.2
CCOc1ccc2ncc(C(=O)c3ccc(OC)cc3)c(N3CCN(CC)CC3)c2c1	-66
O=C1CN(c2ccccc2)C(=S)N1C(=O)c1ccccc1	13.5
CC(C)(C)c1cc(C(=O)NN)n(Cc2ccc(Cl)cc2Cl)n1	16.3
CSc1ccccc1OCc1cc(C(=O)NCC(C)(C)N2CCOCC2)no1	-72.2
COc1ccccc1Nc1nc(N)nc(CN2CCc3ccccc3C2)n1	-2.7
COc1ccc(C)cc1NC(=O)COC(=O)C1CC1	6.74
CC(=O)N1CCN(c2ccc(NC(=O)c3ccc(Cl)c([N+](=O)[O-])c3)cc2)CC1	5.32
OCC1(CCc2ccccc2)CCCN(CCCC(F)(F)F)C1 (centres unmarked)	-13.2
Cc1cc(C)cc(N2CC(O)Cn3c2nc2c3c(=O)[nH]c(=O)n2C)c1 (centres unmarked)	9.84
CS(=O)(=O)n1nc(NCc2cccs2)nc1NCc1cccs1	10.5
Cc1nnc(SCc2nnc(-c3ccccc3Br)o2)s1	18.8
Cc1cccn2c(=O)c3cc(C#N)c(=NC(=O)c4ccncc4)n(CCCOC(C)C)c3nc12	-89.7
CCOC(=O)CSc1nc2ccccc2c(=O)n1CC1CCCO1 (centres unmarked)	9.44
CCOC(=O)C1CCN(c2c(NCCCN3CCN(Cc4ccccc4)CC3)c(=O)c2=O)CC1	14.3
COc1ccc(/C=C/C(=O)NCCOc2ccc(C)cc2)cc1	10.5
O=C(O)C(=O)O.c1ccc(-c2ccccc2OCCCN2CCCCC2)cc1	-69.1
COc1cccc(-c2nc(CS(=O)(=O)CC(=O)NCCCN3CCc4ccccc4C3)c(C)o2)c1	-56.3
CCCCNC(=O)C1CCCN(S(=O)(=O)c2ccc(S(=O)(=O)NCC(C)C)cc2)C1 (centres unmarked)	-3.36
CCOc1cc(/C=N/NC(=O)c2cccnc2)cc(Br)c1OCC(N)=O	-69.4
C/C(=N\NC(=O)c1ccccc1[N+](=O)[O-])c1ccc(Br)s1	14.7
S=c1[nH]cnc2scc(-c3ccc(Cl)cc3)c12	10.5
Nc1nc(Cn2nnc(-c3ccccc3F)n2)nc(N2CCOCC2)n1	-53.8
